The text below walks through data of PubChem BioAssay AID651815 (National Center for Advancing Translational Sciences (NCATS), 2012).

In all, about 2,100 compounds went through this assay and about 1,100 (52%) were called active. Another 29% or so got no clear call; they are omitted. The set was probably picked from earlier hits. The list shows a part of the results. A number with no mark means an inactive call. Calls come from the whole dose curve; as a rule, active = well fitted inhibition curve with a large enough effect; inconclusive = small, poorly fitted or top-dose-only effect; inactive = no such curve, though single readings can be large or run the other way.
% is set by controls: 0 for no effect and ±100 for the full control effect; potency is the fitted concentration of half-maximal effect.

Chain of DNA dC->dU-editing enzyme APOBEC-3F (Homo sapiens) (Q8IUX4 whole entry, looked up): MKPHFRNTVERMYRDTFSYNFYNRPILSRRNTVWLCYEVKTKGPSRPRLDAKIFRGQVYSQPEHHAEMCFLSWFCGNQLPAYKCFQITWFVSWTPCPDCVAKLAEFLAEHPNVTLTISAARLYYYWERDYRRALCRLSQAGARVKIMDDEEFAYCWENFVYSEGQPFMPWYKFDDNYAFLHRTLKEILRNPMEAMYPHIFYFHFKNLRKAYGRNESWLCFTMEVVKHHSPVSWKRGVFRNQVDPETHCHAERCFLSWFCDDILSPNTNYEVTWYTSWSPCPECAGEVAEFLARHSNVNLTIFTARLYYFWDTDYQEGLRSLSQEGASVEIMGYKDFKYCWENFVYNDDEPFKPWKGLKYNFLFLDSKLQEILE

For the experiment, the target named is DNA dC->dU-editing enzyme APOBEC-3F (Homo sapiens) (UniProt Q8IUX4). Kind of experiment: qHTS for inhibitors of Vif-A3F interactions: Cherry picks counterscreen. Note: nearly all actives have a fitted effect of over 65% in size. The conditions noted are these: HeLa A3F-eYFP/Vif cells, eYFP fluorescence, 24 h; series mostly up to 46.1 µM; activity, negative = inhibitor: at the top concentration. An excerpt:
The recent discovery and characterization of host restriction factors, which provide a potent defense to invading retroviruses, has provided new targets for antiviral drug development. APOBEC3G (A3G) and APOBEC3F (A3F) are potent cytidine deaminases that block HIV-1 replication; HIV-1 expresses the Vif protein, which counteracts A3G and A3F by binding to them and inducing their proteasomal degradation. The Vif-A3G and Vif-A3F interactions provide two potential targets for development of small molecules which can interfere with the ability of Vif to degrade A3G or A3F. […] To identify inhibitors that can interfere with Vif mediated degradation of A3G and A3F, we have developed Hela cell lines that stably express A3G or A3F tagged with eYFP at the C-terminal end (A3G-eYFP or A3F-eYFP, respectively) and Vif. In the absence of an inhibitor, Vif induces degradation of A3G-eYFP and A3F-eYFP, and the cells are not fluorescent. In the presence of an inhibitor, it is expected that Vif will be unable to degrade A3G-eYFP and/or A3F-eYFP, resulting in an increase in yellow fluorescence. In this counterscreen assay, Vif A3F was screened against the cherry picks ordered from the MLSMR. NIH Chemical Genomics Center [NCGC] NIH Molecular Libraries Probe Centers Network [MLPCN] MLPCN Grant: MH093245 Assay Submitter (PI): Vinay Pathak, National Cancer Institute
A3F-Vif cells were harvested from T225 flask and resuspended in phenol free OPTI-MEM medium with 5% FBS. Then 5 uL of 140,000 cells/mL resuspended cells was dispensed into each well of low base Aurora COC 1,536-well plates (black walled, clear bottom) using a Multidrop Combi dispenser. After overnight culture at 37 deg C with 5% CO2, a total of 23 nL of compounds at 5 selected concentrations from the NPC or positive control (2 mM stock of MG132) in DMSO was transferred to each well of the assay plate using a pintool (Kalypsys, San Diego, CA), and the plates were further incubated at 37 deg C with 5% CO2 for 24 hours. After that, the plates were measured on Acumen Explorer (TTP Lab Tech). The fluorescence was detected by 488 nm/Ex and […].
For orientation: Quantitative high-throughput screening tests each substance at several concentrations.
For `Cc1ccc2[nH]cc(/C=C/c3cc[n+](C)cc3)c2c1`, the Potency was 6.27 µM (active).

Turning to `O=C(NC(=S)Nc1c(Cl)cc(Cl)cc1Cl)c1ccccc1`, the “activity, negative = inhibitor” value is 0.68%.

Regarding `O=Cc1sc(Nc2ccccc2)nc1Cl`, the Potency was 16.4 µM (active).

In the case of `COc1ccc(S(=O)(=O)Nc2cccc(-c3ccc4nncn4n3)c2)cc1`, the Potency was 3.14 µM (active).

`CCN(CC)c1ccc2cc(-c3nc(-c4ccc(Cl)cc4Cl)cs3)c(=O)oc2c1`: the “activity, negative = inhibitor” value is -4.58%.

As for `COc1ccc(C(=O)c2ccc(OC)c(OC)c2OC)cc1`, the Potency is 6.27 µM (active).

As for `COCCNC(=S)N/N=C/c1ccc(-c2ccc([N+](=O)[O-])cc2)o1`, the Potency was 15.8 µM (active).

For the molecule `Oc1cccc(Nc2nc(O)c(/C=C3\C=Nc4ccccc43)s2)c1`, the Potency is 20.6 µM (active).

With `CN1CCN(c2nc3ccccc3nc2NS(=O)(=O)c2ccc(Br)cc2)CC1`, the Potency was 18.4 µM (active).

In the case of `COc1ccc(COn2c(=O)c(C)[n+]([O-])c3ccccc32)cc1OC`, the “activity, negative = inhibitor” value was -14.5% [at 36.9 µM].

As to `COc1cc(N(C)C)c(OC)cc1/C=C/c1ccnc2ccccc12`, the Potency is 23.1 µM (active).

As for `COc1ccccc1-c1cc(C(=O)NN)[nH]n1`, the “activity, negative = inhibitor” value is -2.26% [at 36.9 µM].

With `c1ccc(Nc2nc(-c3ccccn3)cs2)cc1`, the “activity, negative = inhibitor” value was -11.1%.

As to `Cc1cc(NC(=O)NC(=O)c2ccccc2NC(=O)C(C)N)ccc1Oc1ncc(Br)cn1` (centres undefined), the Potency is 3.14 µM (active).

Turning to `O=C(Cc1ccccc1)N/N=C/c1ccc(-c2ccc([N+](=O)[O-])cc2)o1`, the Potency is 15.8 µM (active).

In the case of `O=C(NCc1cccc(F)c1)c1cccc2c1C(=O)c1ccc(N3CCCC3)cc1S2(=O)=O`, the Potency is 17.7 µM (active).

For the molecule `COc1ccccc1OCC(=O)NNC(=O)Nc1ccc(Cl)cc1`, the Potency was 15.8 µM (active).

For the molecule `COc1ccc(C(=O)c2sc3nc4c(c(C(F)(F)F)c3c2N)CN(C(C)=O)CC4)cc1OC`, the Potency is 23.1 µM (active).

Consider `CCOC1=C/C(=C/c2c(N)n3nc(-c4ccccc4)sc3nc2=O)C=CC1=O`, for which the “activity, negative = inhibitor” value was 7.32%.

For `C=CCN1C(=O)/C(=C2/Sc3ccc(OC)cc3N2CC)SC1=S`, the Potency was 13 µM (active).

Turning to `COc1ccc2o/c(=N/NC(=O)c3cccs3)c(C(N)=O)cc2c1`, the Potency was 7.04 µM (active).

Turning to `CN(C)c1ccc2ccc3cccc4ccc1c2c34`, the Potency is 13 µM (active).

On to `CCc1ccc2nc(SCC(=O)N3CC(=O)Nc4ccccc43)c(C#N)cc2c1`, for which the Potency was 14 µM (active).

Regarding `Cc1ccc(S(=O)(=O)N2CCN(C(=O)CSC(=S)N3CCCC3)CC2)c(C)c1`, the “activity, negative = inhibitor” value was 5.96%.

Consider `COc1ccc(C)c(Cn2c(-c3nonc3N)nc3ccccc32)c1`, for which the Potency is 1.58 µM (active).

Consider `COc1ccc(Cl)cc1NC(=O)CSc1nc2c([nH]c3ccccc32)c(=O)n1-c1ccccc1`, for which the Potency was 25.9 µM (active).

On to `CCOc1ccc(C(C)=O)cc1COc1cccnc1[N+](=O)[O-]`, for which the Potency is 9.94 µM (active).

Consider `CC(=O)c1cccc(NC(=O)C2CCCN(S(=O)(=O)c3cccc4nonc34)C2)c1` (centres undefined), for which the “activity, negative = inhibitor” value is 0.106%.

Consider `COc1cccc(C(=O)N/N=C/C(Br)=C/c2ccccc2)c1`, for which the Potency was 2.8 µM (active).

For the molecule `Cc1cc(N2CCN(c3ccc([N+](=O)[O-])c4cccnc34)CC2)c2ccccc2n1`, the Potency was 20.6 µM (active).

Regarding `COc1ccc(NC(=O)c2sc3nc4c(cc3c2N)CN(Cc2ccccc2)CC4)c(OC)c1`, the Potency is 18.4 µM (active).

On to `Cc1ccc(N2C(=O)[C@@H]3[C@H](C2=O)[C@H]2C=C(C(=O)c4ccccc4)C=CN2[C@@H]3C(=O)c2ccc(Cl)cc2)cc1`, for which the “activity, negative = inhibitor” value was -18.4%.

Consider `CC[n+]1ccccc1/C=C1\Sc2ccc(C)cc2N1C`, for which the Potency is 20.6 µM (active).

For the molecule `C=CCOC(=O)C1=C(C)Nc2nnnn2C1c1cccs1` (centres undefined), the “activity, negative = inhibitor” value is -25.7% [at 36.9 µM].

With `Cc1noc(C)c1COc1cccc(C(=O)OCC(=O)N2CC(=O)Nc3ccccc32)c1`, the Potency was 6.27 µM (active).

As for `NNC(=S)Nc1c(F)cc(F)cc1Br`, the “activity, negative = inhibitor” value is -2.67%.

Take `CCOc1cc(/C=C2\CCC/C(=C\c3cc(Cl)c(O)c(OCC)c3)C2=O)cc(Cl)c1O`: the Potency is 12.5 µM (active).

On to `Cc1sc2nc(CSc3nnnn3-c3ccc(Cl)cc3)[nH]c(=O)c2c1C`, for which the “activity, negative = inhibitor” value is -21.8%.

For the molecule `CC(CC(=O)Nc1ccc2c(c1)c(=O)n(C)n2-c1ccccc1)c1ccccc1` (centres undefined), the Potency was 2.23 µM (active).

With `CCOC(=O)C(=Cc1ccc(-n2ccnc2)cc1)C(=O)OCC`, the Potency was 12.5 µM (active).

`CCOC(=O)c1ccc(NC(=S)Nc2cccc(C)n2)cc1`: the “activity, negative = inhibitor” value is -17.8%.

Consider `N#Cc1cc2ccccc2nc1SCc1ccccn1`, for which the Potency is 16.4 µM (active).

In the case of `CCSc1nnc(-c2sc3nnc(-c4ccccc4)c(-c4ccccc4)c3c2N)o1`, the Potency was 4.11 µM (active).

`COC(=O)c1sccc1S(=O)(=O)N(CC(=O)Nc1cc(F)ccc1F)c1ccc(C)c(C)c1`: the “activity, negative = inhibitor” value was -18.6%.
